Shown are actives, neighbours in structure and some others; about 2.4% of the full set was active somewhere.
Pf Dd2 growth – P. falciparum Dd2 growth inhibitors, primary screen, SYBR Green fluorescence, single dose replicates; 72 h; hits give low values; activity change, % at 10 µM; hit rate 2.3% among 94,000; AID 1159554, 2015; in the data active means activity change below about -80%
C diff growth – C. difficile growth inhibitors, primary screen, HTS; growth activity, negative = inhibition, % at 16 µg/mL (by protocol); Clostridium difficile clinical isolate growth, OD600, 24 h; hits give low values; hit rate 0.25% among 86,000; AID 1259249, 2017;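 active means mean growth activity at or below -80% and every replicate also at or below -80%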
Hits are given with their value; i = inactive; nt = no result shown.

SMILES | Pf Dd2 growth | C diff growth
COc1cccc(CN2CC3(CN(CC4CCOCC4)C3)c3c([nH]c4cc(OC)ccc34)[C@H]2CO)c1 | -83 | i
COc1ccc2c3c(n(C)c2c1)[C@H](CO)N(Cc1ccccc1F)CC31CN(C(=O)C2CCOCC2)C1 | i | i
C[C@@H]1CCCCO[C@@H](CN(C)C(=O)C2CCCCC2)[C@@H](C)CN([C@@H](C)CO)C(=O)c2cc(NC(=O)Nc3cccc4ccccc34)ccc2O1 | -89 | i
C[C@@H]1CN([C@@H](C)CO)C(=O)c2cccc(NC(=O)Nc3cccc4ccccc34)c2O[C@H]1CN(C)CC1CC1 | i | i
COCCNC(=O)C[C@H]1C[C@@H]2c3cc(NS(=O)(=O)c4ccccc4)ccc3O[C@@H]2[C@@H](CO)O1 | i | nt
CCNC(=O)C[C@@H]1C=C[C@@H](NS(=O)(=O)c2ccc(F)cc2)[C@H](CO)O1 | i | nt
Cc1noc(C)c1NC(=O)N(C)C[C@@H]1Oc2ccc(NS(=O)(=O)c3cn(C)cn3)cc2CC(=O)N([C@H](C)CO)C[C@H]1C | -82.6 | i
COc1ccc(C#Cc2ccc([C@H]3[C@H](CO)N4CCCCN(C(=O)Nc5ccccc5F)C[C@@H]34)cc2)cc1 | i | i
CC(C)NC(=O)Nc1ccc2c(c1)C(=O)N(C)[C@@H]1CC[C@@H](CC(=O)Nc3ccccc3)O[C@H]1CO2 | i | i
CCNC(=O)C[C@H]1C=C[C@H](NS(=O)(=O)c2ccc(F)cc2)[C@@H](CO)O1 | i | nt

Source: PubChem BioAssay (Broad Institute)
